Experimental data reported in PubChem BioAssay.
Active and inactive are the calls of the source. Unless noted, the rule behind the calls is not given here.

Target: Dihydroorotate dehydrogenase (quinone), mitochondrial (Plasmodium falciparum (isolate 3D7)) (UniProt Q08210)
Assay: inhibition of P. falciparum DHODH – biochemical, C-terminal His tag, absorbance 600 nm, primary screen (AID 1175);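 note: recombinant parasite enzyme with a five histidine tag at its C terminus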
Settings: PfDHODH enzyme, DCIP absorbance 600 nm; higher = more signal, called active from +8 up or from −8 down
Note: test concentration not given here.

Dihydroorotate dehydrogenase (quinone), mitochondrial (Plasmodium falciparum (isolate 3D7)), sequence (Q08210 whole entry, looked up): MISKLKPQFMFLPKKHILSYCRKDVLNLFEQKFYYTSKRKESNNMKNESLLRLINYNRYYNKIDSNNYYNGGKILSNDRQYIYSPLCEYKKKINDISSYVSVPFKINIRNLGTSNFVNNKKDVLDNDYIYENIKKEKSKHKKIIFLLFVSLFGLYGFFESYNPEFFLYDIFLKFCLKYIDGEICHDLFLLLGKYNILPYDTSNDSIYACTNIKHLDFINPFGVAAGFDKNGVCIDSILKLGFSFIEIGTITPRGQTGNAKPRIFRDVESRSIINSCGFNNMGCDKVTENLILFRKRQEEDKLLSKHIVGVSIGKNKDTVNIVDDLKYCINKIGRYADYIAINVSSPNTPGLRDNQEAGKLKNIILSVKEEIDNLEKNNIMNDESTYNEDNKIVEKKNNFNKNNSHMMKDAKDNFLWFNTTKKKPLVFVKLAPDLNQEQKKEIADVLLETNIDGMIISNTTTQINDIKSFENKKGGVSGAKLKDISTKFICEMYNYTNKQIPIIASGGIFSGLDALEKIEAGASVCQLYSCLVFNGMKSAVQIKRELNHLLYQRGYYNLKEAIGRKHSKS

Composite z-score, inactive:
COc1ccc(C(=O)Nc2cccc(CN3C(=O)[C@@]4(O[C@@H](CCn5cc([C@H](O)c6ccccc6)nn5)[C@H]([Si](C)(C)c5ccc(OC)cc5)[C@H]4C)c4ccccc43)c2)cc1 -0.0516
COC(=O)[C@@]1(Cc2ccc(F)cc2)[C@H]2c3cc(C(=O)N4CCCC4)n(CCc4ccc(OC)c(Br)c4)c3C[C@H]2CN1C(=O)c1ccccc1 -0.163
CC(C)N1C(=O)c2ccccc2[C@](C)(C(=O)NC2CC2)[C@@H]1c1ccc(CO)cc1 -0.231
CCCNC(=O)[C@@]1(C)c2ccccc2C(=O)N(Cc2ccc(OC(F)(F)F)cc2)[C@H]1c1ccc(CO)cc1 0.263
C=CCC(OC(C)=O)[C@@H]1[C@@H](N(Cc2ccc(-c3cccc(C(F)(F)F)c3)o2)C(=O)Cc2ccc(OC)cc2)c2cc(OCCCO)ccc2N1C(=O)Cc1ccc(OC)cc1 (some centres not stated) -1.49
COC(=O)[C@@]1(Cc2ccccc2)[C@H]2c3cc(C(=O)N(C)C)n(Cc4cc(F)c(F)c(F)c4)c3C[C@H]2CN1C(=O)c1ccccc1 -0.258
C=C(C)[C@@H]1CC=C(C(O)C2C=CC3C(=O)N(Cc4ccccc4)C(=O)C3N2n2cnnc2)CC1 (some centres not stated) -0.295

Tested on: not listed separately
Assay: inhibition of PAO1 biofilm formation – strain PAO1, LB-PBS medium, absorbance 600 nm, primary screen (AID 1176)
Settings: P. aeruginosa PAO1 growth/biofilm, A600, 12 h; higher = more signal

z-score, inactive:
COC(=O)[C@@]1(Cc2ccc(OC)cc2)[C@H]2c3cc(C(=O)N4CCCC4)n(CCc4ccccn4)c3C[C@H]2CN1C(=O)c1ccccc1 1.5
CC(=O)N1Cc2ccccc2C[C@@]2(N=C(c3ccc(OCCCO)cc3)O[C@H]2c2ccccc2)C1=O 1.76
CC(C)NC(=O)[C@@]1(c2ccc([N+](=O)[O-])cc2)CC(=O)N(C(C)C)[C@@H]1c1ccc(CO)cc1 1.13
CC(C)C(O)C1C=CC2C(=O)N(C)C(=O)C2N1N1CCCCC1 (configuration not stated) 0.916
CCCC[C@@H]1C[C@H]1[C@@H](NC(=O)c1ccccc1)c1ccccc1 -0.471
CCN(CC)c1ccc(N2CC=CC34O[C@@H]5/C=C\CCCOC(=O)C5[C@H]3C(=O)N(CCCO)[C@@H]4C2=O)cc1 (some centres not stated) 0.053
COc1ccc(C(O)C2C=CC3C(=O)N(c4ccccc4)C(=O)C3N2Nc2ccccc2)c2ccccc12 (configuration not stated) 1.48
O=[N+]([O-])c1ccc(C[n+]2ccc(CCCO)cc2)o1 0.0214
C[N+](C)(C)CCCCNC(=O)[C@H]1C[C@H]2C(=O)N3CCC[C@H]3C(=O)N2[C@H]1c1ccc(O)cc1 0.146
COCCOC(=O)N1C(=O)[C@@]2(c3ccccc31)[C@H](C(=O)N1CCCCCCC1)[C@H]1C(=O)O[C@H](c3ccccc3)[C@H](c3ccccc3)N1[C@@H]2c1ccccc1OCCO 3.81
C=CCC(OC(C)=O)[C@@H]1[C@@H](N(Cc2ccc(-c3ccccc3)cc2)C(=O)c2ccc(C)cc2)c2cc(OCCCO)ccc2N1C(=O)Cc1ccc(OC)cc1 (some centres not stated) -0.312
COC(=O)[C@@]1(Cc2ccc(OC)cc2)[C@H]2c3cc(C(=O)N4CCCC4)n(C[C@H](O)CO)c3C[C@H]2CN1C(=O)c1ccccc1 -0.306
O=C1O[C@H](c2ccccc2)[C@H](c2ccccc2)N2[C@H]1[C@@H](C(=O)NC[C@H](O)c1ccccc1)[C@]1(C(=O)Nc3ccc(C#CC4=CCCCC4)cc31)[C@H]2c1ccc(O)cc1 2.02
COc1ccc([Si](C)(C)[C@@H]2[C@@H](CCO)O[C@]3(C(=O)N(Cc4ccccc4)c4ccc(N(C=O)c5ccccc5)cc43)[C@H]2C)cc1 3.19
COc1cc(NN2C(C(O)c3ccccc3)C=CC3C(=O)N(c4ccccc4)C(=O)C32)cc(OC)c1OC (configuration not stated) -0.0751
CN(C)CCCCNC(=O)[C@@H]1C[C@@H]2C(=O)N[C@@H](CCCCN)C(=O)N2[C@@H]1c1cccc(OCCO)c1 0.836
COc1c(C)cc(-c2cc3c(c(-c4ccccc4)n2)[Si](C(C)C)(C(C)C)O[C@H]3c2ccccc2)cc1C 0.161
[N-]=[N+]=NCc1ccccc1C[C@]1(C(=O)NCc2ccccc2)COC(c2ccc(OCCCO)cc2)=N1 0.385
C=CCOC(=O)[C@@H]1[C@H]2C(=O)O[C@H](c3ccccc3)[C@H](c3ccccc3)N2[C@H](c2ccc(OCCOC(=O)[C@H]3C[C@H]4C(=O)N[C@@H](CCCC[N+](C)(C)C)C(=O)N4[C@H]3c3cccc(OCCO)c3)cc2)[C@@]12C(=O)Nc1ccc(I)cc12 3.37
O=C1OCC=C[C@H]2OC34C=CCN(c5ccc(Cl)cc5)C(=O)[C@H]3N(CCCO)C(=O)[C@@H]4[C@@H]12 (some centres not stated) 0.276
O=c1cccc(-c2ccccc2)o1 0.421
C=C(COC)C(=O)CC[C@H](OC(=O)c1cccnc1)c1ccccc1OCCO 1.45
CCCCCN1CC=CC23O[C@@H]4C=CCCOC(=O)C4[C@H]2C(=O)N(CCCO)[C@@H]3C1=O (some centres not stated) -0.289
CCN(CC)c1ccc(N2CC=CC34O[C@@H]5C=CCOC(=O)[C@@H]5[C@H]3C(=O)N(CCCCCO)[C@@H]4C2=O)cc1 (some centres not stated) -0.193
C#C[C@H]1Oc2ccccc2S(=O)(=O)N2CCC[C@@H]12 -0.0582
O=C1C2C=CC(C(O)c3ccc(B(O)O)cc3)N(Nc3ccc([N+](=O)[O-])cc3)C2C(=O)N1c1ccccc1 (configuration not stated) 0.188
O=C1OCCC/C=C\[C@H]2OC34C=CCN(CCN5CCOCC5)C(=O)[C@H]3N(CCO)C(=O)[C@@H]4C12 (some centres not stated) -0.317
CC(=O)n1cc(C(O)C2C=CC3C(=O)N(c4ccccc4)C(=O)C3N2Nc2ccc(C#N)cc2)c2ccccc21 (configuration not stated) 0.956
COc1ccc(C(=O)Nc2cccc(CN3C(=O)[C@@]4(O[C@@H](CCn5cc([C@H](O)c6ccccc6)nn5)[C@H]([Si](C)(C)c5ccc(OC)cc5)[C@H]4C)c4ccccc43)c2)cc1 1.38
COC(=O)[C@@]1(Cc2ccc(F)cc2)[C@H]2c3cc(C(=O)N4CCCC4)n(CCc4ccc(OC)c(Br)c4)c3C[C@H]2CN1C(=O)c1ccccc1 1.07
CC(C)N1C(=O)c2ccccc2[C@](C)(C(=O)NC2CC2)[C@@H]1c1ccc(CO)cc1 -0.342
CCCNC(=O)[C@@]1(C)c2ccccc2C(=O)N(Cc2ccc(OC(F)(F)F)cc2)[C@H]1c1ccc(CO)cc1 0.251
C=CCC(OC(C)=O)[C@@H]1[C@@H](N(Cc2ccc(-c3cccc(C(F)(F)F)c3)o2)C(=O)Cc2ccc(OC)cc2)c2cc(OCCCO)ccc2N1C(=O)Cc1ccc(OC)cc1 (some centres not stated) 0.125
COC(=O)[C@@]1(Cc2ccccc2)[C@H]2c3cc(C(=O)N(C)C)n(Cc4cc(F)c(F)c(F)c4)c3C[C@H]2CN1C(=O)c1ccccc1 -0.0019
C=C(C)[C@@H]1CC=C(C(O)C2C=CC3C(=O)N(Cc4ccccc4)C(=O)C3N2n2cnnc2)CC1 (some centres not stated) 0.878
